# Reference: PubChem BioAssay (NCI)
# About 79,000 compounds went through this panel and 15% of them were active in at least one assay; those are over-represented in the sample as a whole. Unmarked numbers belong to inactive results. Active and inactive are the calls of the source. Cut-off read from the data, not from the text of the source: active = growth inhibition above about 70%; inactive = the rest.
# Tests used:
# [1] = NCI Yeast Anticancer Drug Screen. Data for the rad52 strain (AID 147);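 note: 0% = growth of vehicle-treated control cultures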; conditions: S. cerevisiae rad52 mutant growth inhibition, stronger effect = higher value
# Method in brief: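 Inhibition of yeast growth, referenced to vehicle controls, was the measured output for a strain with defective DNA damage repair.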
# [2] = NCI Yeast Anticancer Drug Screen. Data for the wt1 strain (AID 149);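 note: 0% = growth of vehicle-treated wt1 cultures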; conditions: S. cerevisiae wt1 strain (SPY 50644) growth inhibition, stronger effect = higher value
# Method in brief: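 Measured: growth of wt1 yeast under compound versus vehicle treatment, reported as inhibition.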
# [3] = NCI Yeast Anticancer Drug Screen. Data for the rad50EPP+ strain (AID 151);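 note: 0% = growth of vehicle-treated control cultures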; conditions: S. cerevisiae rad50 mutant strain, stronger effect = higher value
# Method in brief: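 Genetically defined yeast (rad50EPP+, DNA damage repair alteration) is grown with compound, and inhibition of growth is expressed relative to vehicle-treated controls.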
# [4] = NCI Yeast Anticancer Drug Screen. Data for the mgt1 strain (AID 153); conditions: S. cerevisiae mgt1 mutant growth inhibition, stronger effect = higher value
# Method in brief: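 In the mgt1 strain, test compounds were added and growth inhibition was determined relative to vehicle-treated controls.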
# [5] = NCI Yeast Anticancer Drug Screen. Data for the rad50 strain (AID 155);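 note: 0% = growth of vehicle-only cultures of the same strain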; conditions: S. cerevisiae rad50 strain growth inhibition, stronger effect = higher value
# Method in brief: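 Growth of the mutant yeast was measured after compound exposure and referenced to vehicle-treated cultures.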
# [6] = NCI Yeast Anticancer Drug Screen. Data for the mec2-1 strain (AID 157); conditions: S. cerevisiae mec2-1 strain, stronger effect = higher value
# Method in brief: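 Each compound was tested on mec2-1 yeast, a strain altered in DNA damage repair or cell cycle control. Growth inhibition is reported relative to vehicle.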
# [7] = NCI Yeast Anticancer Drug Screen. Data for the rad14 strain (AID 159);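 note: 0% = growth of vehicle-treated control cultures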; conditions: S. cerevisiae rad14 strain growth inhibition, stronger effect = higher value
# Method in brief: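 Here, inhibition of yeast growth was measured after compound exposure, using a strain with a genetic defect in DNA damage repair and vehicle-treated cultures as the reference.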
# [8] = NCI Yeast Anticancer Drug Screen. Data for the sgs1 mgt1 strain (AID 161);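 note: 0% = growth of cultures given vehicle only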; conditions: S. cerevisiae sgs1 mgt1 strain, stronger effect = higher value
# Method in brief: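 Mutant yeast exposed to compound; growth scored against vehicle-only wells.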
# [9] = NCI Yeast Anticancer Drug Screen. Data for the cln2 rad14 strain (AID 165);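 note: 0% = growth equal to vehicle treated cultures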; conditions: S. cerevisiae cln2 rad14 strain, stronger effect = higher value
# Method in brief: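 Test compounds were added to cln2 rad14 yeast cultures; inhibition of growth was then determined by comparison with vehicle treatment.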
# [10] = NCI Yeast Anticancer Drug Screen. Data for the bub3 strain (AID 167); conditions: S. cerevisiae bub3 mutant strain, stronger effect = higher value
# Method in brief: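 Whole-cell yeast assay. The mutant strain was incubated with compounds, and growth inhibition was determined by comparison with vehicle-treated cells.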
# [11] = NCI Yeast Anticancer Drug Screen. Data for the wt2 strain (AID 169);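 note: 0% = growth of vehicle-treated yeast cultures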; conditions: S. cerevisiae wt2 strain growth inhibition, stronger effect = higher value
# Method in brief: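 The panel's yeast strains carry defined changes in DNA repair or cell cycle genes. Each strain is grown with compound, and growth loss is scored relative to vehicle.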
# [12] = NCI Yeast Anticancer Drug Screen. Data for the mlh1 strain (AID 171);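 note: 0% = growth of vehicle-treated control cultures of the same strain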; conditions: S. cerevisiae mlh1 strain growth inhibition, stronger effect = higher value
# Method in brief: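 Inhibition values reflect reduced yeast growth in the presence of compound, referenced to vehicle controls, using a strain chosen for its alteration in DNA repair or cell cycle control.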
# [13] = NCI Yeast Anticancer Drug Screen. Data for the sgs1 strain (AID 173);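 note: 0% = growth of vehicle-only control cultures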; conditions: S. cerevisiae sgs1 mutant, stronger effect = higher value
# Method in brief: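 Vehicle-treated cultures served as reference for growth inhibition of a yeast strain altered in DNA damage repair or cell cycle control after compound exposure.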
# [14] = NCI Yeast Anticancer Drug Screen. Data for the mlh1 rad18 strain (AID 175); conditions: S. cerevisiae mlh1 rad18 strain growth inhibition, stronger effect = higher value
# Method in brief: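 Inhibition values reflect reduced growth of mutant yeast versus vehicle-treated controls following compound exposure; the mutations affect DNA damage repair.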
# [15] = NCI Yeast Anticancer Drug Screen. Data for the rad18 strain (AID 177); conditions: S. cerevisiae rad18 mutant growth inhibition, stronger effect = higher value
# Method in brief: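 Steps: expose repair-mutant yeast to compound; measure growth; express as inhibition relative to vehicle control.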
# [16] = NCI Yeast Anticancer Drug Screen. Data for the CLN2oe strain (AID 163);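 note: 0% = growth of vehicle-only control cultures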; conditions: S. cerevisiae CLN2oe strain, stronger effect = higher value
# Method in brief: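 First, the altered yeast strain was treated with each compound; second, its growth was measured; finally, inhibition was derived by comparison with vehicle controls.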
# [17] = at 5.0 µM (retest, dose inferred, filed as 0.5)
# [18] = at 50.0 µM (retest, dose inferred, filed as 5.0)
compound,measurement,setting,value
CN(C)CCN1C(=O)c2cccc3cc([N+](=O)[O-])cc(c23)C1=O,growth inhibition,[1]; at 1.2 µM,22%
same,growth inhibition,[1]; at 3.7 µM,58%
same,growth inhibition,[1]; at 11.0 µM,63%
same,growth inhibition,[1]; at 33.0 µM,90% (active)
same,growth inhibition,[1]; at 100.0 µM,93% (active)
same,growth inhibition,[2]; at 1.2 µM,16%
same,growth inhibition,[2]; at 3.7 µM,0%
same,growth inhibition,[2]; at 11.0 µM,-9%
same,growth inhibition,[2]; at 33.0 µM,-4%
same,growth inhibition,[2]; at 100.0 µM,23%
same,growth inhibition,[3]; at 1.2 µM,13%
same,growth inhibition,[3]; at 3.7 µM,25%
same,growth inhibition,[3]; at 11.0 µM,28%
same,growth inhibition,[3]; at 33.0 µM,66%
same,growth inhibition,[3]; at 100.0 µM,83% (active)
same,growth inhibition,[4]; at 1.2 µM,-11%
same,growth inhibition,[4]; at 3.7 µM,-13%
same,growth inhibition,[4]; at 11.0 µM,4%
same,growth inhibition,[4]; at 33.0 µM,5%
same,growth inhibition,[4]; at 100.0 µM,68%
same,growth inhibition,[5]; at 1.2 µM,13%
same,growth inhibition,[5]; at 3.7 µM,35%
same,growth inhibition,[5]; [17],28%
same,growth inhibition,[5]; at 11.0 µM,52%
same,growth inhibition,[5]; at 33.0 µM,87% (active)
same,growth inhibition,[5]; [18],93% (active)
same,growth inhibition,[5]; at 50.0 µM,72.6% (active)
same,growth inhibition,[5]; at 100.0 µM,94% (active)
same,growth inhibition,[6]; at 1.2 µM,-4%
same,growth inhibition,[6]; at 3.7 µM,2%
same,growth inhibition,[6]; [17],2%
same,growth inhibition,[6]; at 11.0 µM,-9%
same,growth inhibition,[6]; at 33.0 µM,-6%
same,growth inhibition,[6]; [18],13%
same,growth inhibition,[6]; at 50.0 µM,7.05%
same,growth inhibition,[6]; at 100.0 µM,48%
same,growth inhibition,[7]; at 1.2 µM,2%
same,growth inhibition,[7]; at 3.7 µM,6%
same,growth inhibition,[7]; at 11.0 µM,12%
same,growth inhibition,[7]; at 33.0 µM,-1%
same,growth inhibition,[7]; at 100.0 µM,34%
same,growth inhibition,[8]; [17],11%
same,growth inhibition,[8]; [18],51%
same,growth inhibition,[8]; at 50.0 µM,-10.9%
same,growth inhibition,[9]; [17],5%
same,growth inhibition,[9]; [18],38%
same,growth inhibition,[9]; at 50.0 µM,-26.2%
same,growth inhibition,[10]; at 1.2 µM,-1%
same,growth inhibition,[10]; at 3.7 µM,16%
same,growth inhibition,[10]; [17],-6%
same,growth inhibition,[10]; at 11.0 µM,21%
same,growth inhibition,[10]; at 33.0 µM,18%
same,growth inhibition,[10]; [18],21%
same,growth inhibition,[10]; at 50.0 µM,-4.65%
same,growth inhibition,[10]; at 100.0 µM,47%
same,growth inhibition,[11]; at 1.2 µM,-3%
same,growth inhibition,[11]; at 3.7 µM,0%
same,growth inhibition,[11]; at 11.0 µM,-1%
same,growth inhibition,[11]; at 33.0 µM,1%
same,growth inhibition,[11]; at 100.0 µM,30%
same,growth inhibition,[12]; at 1.2 µM,14%
same,growth inhibition,[12]; at 3.7 µM,1%
same,growth inhibition,[12]; at 11.0 µM,-13%
same,growth inhibition,[12]; at 33.0 µM,0%
same,growth inhibition,[12]; at 100.0 µM,60%
same,growth inhibition,[13]; at 1.2 µM,-24%
same,growth inhibition,[13]; at 3.7 µM,-2%
same,growth inhibition,[13]; at 11.0 µM,8%
same,growth inhibition,[13]; at 33.0 µM,12%
same,growth inhibition,[13]; at 100.0 µM,61%
same,growth inhibition,[14]; [17],6%
same,growth inhibition,[14]; [18],45%
same,growth inhibition,[15]; at 1.2 µM,10%
same,growth inhibition,[15]; at 3.7 µM,16%
same,growth inhibition,[15]; at 11.0 µM,17%
same,growth inhibition,[15]; at 33.0 µM,25%
same,growth inhibition,[15]; at 100.0 µM,80% (active)
COc1cccc(C(c2cc3c(cc2O)OCO3)N2CCOCC2)c1OC (stereo not given),growth inhibition,[1]; at 1.2 µM,-2%
same,growth inhibition,[1]; at 3.7 µM,2%
same,growth inhibition,[1]; at 11.0 µM,4%
same,growth inhibition,[1]; at 33.0 µM,23%
same,growth inhibition,[1]; at 100.0 µM,28%
same,growth inhibition,[2]; at 1.2 µM,-2%
same,growth inhibition,[2]; at 3.7 µM,-2%
same,growth inhibition,[2]; at 11.0 µM,-2%
same,growth inhibition,[2]; at 33.0 µM,0%
same,growth inhibition,[2]; at 100.0 µM,3%
same,growth inhibition,[3]; at 1.2 µM,-6%
same,growth inhibition,[3]; at 3.7 µM,-7%
same,growth inhibition,[3]; at 11.0 µM,0%
same,growth inhibition,[3]; at 33.0 µM,11%
same,growth inhibition,[3]; at 100.0 µM,56%
same,growth inhibition,[4]; at 1.2 µM,-3%
same,growth inhibition,[4]; at 3.7 µM,-5%
same,growth inhibition,[4]; at 11.0 µM,0%
same,growth inhibition,[4]; at 33.0 µM,-3%
same,growth inhibition,[4]; at 100.0 µM,4%
same,growth inhibition,[5]; at 1.2 µM,-1%
same,growth inhibition,[5]; at 3.7 µM,2%
same,growth inhibition,[5]; [17],-3%
same,growth inhibition,[5]; at 11.0 µM,1%
same,growth inhibition,[5]; at 33.0 µM,14%
same,growth inhibition,[5]; [18],48%
same,growth inhibition,[5]; at 50.0 µM,42.1%
same,growth inhibition,[5]; at 100.0 µM,46%
same,growth inhibition,[6]; at 1.2 µM,-1%
same,growth inhibition,[6]; at 3.7 µM,-1%
same,growth inhibition,[6]; [17],-1%
same,growth inhibition,[6]; at 11.0 µM,-2%
same,growth inhibition,[6]; at 33.0 µM,-2%
same,growth inhibition,[6]; [18],-9%
same,growth inhibition,[6]; at 50.0 µM,83.8% (active)
same,growth inhibition,[6]; at 100.0 µM,37%
same,growth inhibition,[7]; at 1.2 µM,0%
same,growth inhibition,[7]; at 3.7 µM,4%
same,growth inhibition,[7]; at 11.0 µM,7%
same,growth inhibition,[7]; at 33.0 µM,10%
same,growth inhibition,[7]; at 100.0 µM,21%
same,growth inhibition,[8]; [17],7%
same,growth inhibition,[8]; [18],79% (active)
same,growth inhibition,[8]; at 50.0 µM,42.5%
same,growth inhibition,[16]; at 1.2 µM,-4%
same,growth inhibition,[16]; at 3.7 µM,-3%
same,growth inhibition,[16]; at 11.0 µM,-4%
same,growth inhibition,[16]; at 33.0 µM,5%
same,growth inhibition,[16]; at 100.0 µM,19%
same,growth inhibition,[9]; [17],1%
same,growth inhibition,[9]; [18],3%
same,growth inhibition,[9]; at 50.0 µM,-30.1%
same,growth inhibition,[10]; at 1.2 µM,-4%
same,growth inhibition,[10]; at 3.7 µM,-4%
same,growth inhibition,[10]; [17],-13%
same,growth inhibition,[10]; at 11.0 µM,-9%
same,growth inhibition,[10]; at 33.0 µM,4%
same,growth inhibition,[10]; [18],56%
same,growth inhibition,[10]; at 50.0 µM,45%
same,growth inhibition,[10]; at 100.0 µM,11%
same,growth inhibition,[11]; at 1.2 µM,-3%
same,growth inhibition,[11]; at 3.7 µM,-6%
same,growth inhibition,[11]; at 11.0 µM,5%
same,growth inhibition,[11]; at 33.0 µM,0%
same,growth inhibition,[11]; at 100.0 µM,-3%
same,growth inhibition,[12]; at 1.2 µM,-3%
same,growth inhibition,[12]; at 3.7 µM,-1%
same,growth inhibition,[12]; at 11.0 µM,4%
same,growth inhibition,[12]; at 33.0 µM,7%
same,growth inhibition,[12]; at 100.0 µM,32%
same,growth inhibition,[13]; at 1.2 µM,-6%
same,growth inhibition,[13]; at 3.7 µM,-7%
same,growth inhibition,[13]; at 11.0 µM,8%
same,growth inhibition,[13]; at 33.0 µM,10%
same,growth inhibition,[13]; at 100.0 µM,60%
same,growth inhibition,[14]; [17],19%
same,growth inhibition,[14]; [18],71% (active)
same,growth inhibition,[14]; at 50.0 µM,9.25%
